Measurements from the supplement of paper PMC9023506.
Where a name gives a salt, the structure may show the parent alone.

system: Danio rerio larvae (5 dpf); test: excitability to 1-s acoustic pulses, difference vs DMSO (percentage points (treated minus DMSO)); higher = more of the behaviour than the DMSO vehicle control; conditions: 10 µM; exposure time: 3 h pre-incubation + 3 h imaging
Description: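 5-dpf wild-type zebrafish larvae were imaged in 96-well plates. They were treated with 190 Tocris FDA-approved drugs at 10 µM (1 µl/ml DMSO) for 3 h before and 3 h during imaging at 28.5 °C, 48 larvae per drug. Automated image analysis gave % time moving and optomotor responses. Values are drug group mean minus DMSO vehicle mean (n=844), in percentage points, for 10 behaviours.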

Row | Structure (SMILES) | excitability to 1-s acoustic pulses
1 | CCOC(=O)C1=C(COCCN)NC(C)=C(C(=O)OC)C1c1ccccc1Cl (stereo not given) [Amlodipine besylate] | -1.57
2 | Cc1ccsc1C(=CCCN1CCC[C@@H](C(=O)O)C1)c1sccc1C [Tiagabine hydrochloride] | -9.16
3 | CC(c1cc2ccccc2s1)N(O)C(N)=O (stereo not given) [Zileuton] | 4.34
4 | COc1cc(Nc2c(C#N)cnc3cc(OCCCN4CCN(C)CC4)c(OC)cc23)c(Cl)cc1Cl [Bosutinib] | 6.48
5 | CC(C)[C@H]1CC[C@H](C(=O)N[C@H](Cc2ccccc2)C(=O)O)CC1 [Nateglinide] | 1.64
6 | COc1cccc2c1C(=O)c1c(O)c3c(c(O)c1C2=O)C[C@@](O)(C(=O)CO)C[C@@H]3O[C@H]1C[C@H](N)[C@H](O)[C@H](C)O1 [Doxorubicin hydrochloride] | 13.8
7 | COc1ccccc1Oc1c(NS(=O)(=O)c2ccc(C(C)(C)C)cc2)nc(-c2ncccn2)nc1OCCO [Bosentan] | -1.1
8 | CCCCc1nc(Cl)c(CO)n1Cc1ccc(-c2ccccc2-c2nnn[nH]2)cc1 [Losartan potassium] | 5.58
9 | CCOc1ccccc1OCCN[C@H](C)Cc1ccc(OC)c(S(N)(=O)=O)c1 [Tamsulosin hydrochloride] | 14.9
10 | CCCCC1=NC2(CCCC2)C(=O)N1Cc1ccc(-c2ccccc2-c2nnn[nH]2)cc1 [Irbesartan] | -3.79
11 | CC1(C)O[C@@H]2[C@@H](CO[C@@]3(COS(N)(=O)=O)OC(C)(C)O[C@@H]23)O1 [Topiramate] | 4.36
12 | CC(C)C(=O)Nc1ccc([N+](=O)[O-])c(C(F)(F)F)c1 [Flutamide] | -5.4
13 | CCC(=O)O[C@]1(C(=O)SCF)[C@H](C)C[C@H]2[C@@H]3C[C@H](F)C4=CC(=O)C=C[C@]4(C)[C@@]3(F)[C@@H](O)C[C@@]21C [Fluticasone propionate] | 1.18
14 | Nc1cccc2c1CN(C1CCC(=O)NC1=O)C2=O (stereo not given) [Lenalidomide] | -2.77
15 | Nc1nc(NC2CC2)c2ncn([C@H]3C=C[C@@H](CO)C3)c2n1 [Abacavir hemisulfate] | -1.97
16 | OCc1cc(C(O)CNCCCCCCOCCCCc2ccccc2)ccc1O (stereo not given) [Salmeterol xinafoate] | 12.3
17 | Cc1cc(C2CCCCC2)n(O)c(=O)c1 [Ciclopirox] | 5.96
18 | CCCCNc1cc(C(=O)O)cc(S(N)(=O)=O)c1Oc1ccccc1 [Bumetanide] | 3.02
19 | CCCc1nc(C(C)(C)O)c(C(=O)O)n1Cc1ccc(-c2ccccc2-c2nnn[nH]2)cc1 [Olmesartan] | -0.185
20 | Brc1c(NC2=NCCN2)ccc2nccnc12 | 7.01

Row | Structure (SMILES) | excitability to 1-s acoustic pulses
21 | CCc1c2c(nc3ccc(OC(=O)N4CCC(N5CCCCC5)CC4)cc13)-c1cc3c(c(=O)n1C2)COC(=O)[C@]3(O)CC | 6.46
22 | COc1cc2nc(N3CCN(C(=O)C4COc5ccccc5O4)CC3)nc(N)c2cc1OC (stereo not given) [Doxazosin mesylate] | 20.8
23 | COc1c(C)c2c(c(O)c1C/C=C(\C)CCC(=O)OCCN1CCOCC1)C(=O)OC2 [Mycophenolate mofetil] | 0.817
24 | CCCCCCCN(CC)CCCC(O)c1ccc(NS(C)(=O)=O)cc1 (stereo not given) [Ibutilide hemifumarate] | 12.9
25 | CN1CCN(CCCN2c3ccccc3Sc3ccc(Cl)cc32)CC1 [Prochlorperazine dimaleate] | 23.6
26 | Nc1ccn([C@@H]2O[C@H](CO)[C@@H](O)C2(F)F)c(=O)n1 [Gemcitabine hydrochloride] | -1.2
27 | O=C(O)CCCc1ccccc1 [Sodium 4-Phenylbutyrate] | 2.04
28 | Cc1nnc(C(C)C)n1C1C[C@H]2CC[C@@H](C1)N2CC[C@H](NC(=O)C1CCC(F)(F)CC1)c1ccccc1 (stereo in doubt) [Maraviroc] | 8.65
29 | CN1CCN2c3ncccc3Cc3ccccc3C2C1 (stereo not given) [Mirtazapine] | 0.878
30 | COc1ccc(Cl)cc1C(=O)NCCc1ccc(S(=O)(=O)NC(=O)NC2CCCCC2)cc1 [Glibenclamide] | -0.0554
31 | CC(C)c1nc(CN(C)C(=O)N[C@H](C(=O)N[C@@H](Cc2ccccc2)C[C@H](O)[C@H](Cc2ccccc2)NC(=O)OCc2cncs2)C(C)C)cs1 [Ritonavir] | 7.52
32 | Cc1ccc(O)c([C@H](CCN(C(C)C)C(C)C)c2ccccc2)c1 [Tolterodine L-tartrate] | 7.2
33 | CC(=O)S[C@@H]1CC2=CC(=O)CC[C@]2(C)[C@H]2CC[C@@]3(C)[C@@H](CC[C@@]34CCC(=O)O4)[C@H]12 [Spironolactone] | 1.36
34 | COc1ccc([C@@H]2Sc3ccccc3N(CCN(C)C)C(=O)[C@@H]2OC(C)=O)cc1 [Diltiazem hydrochloride] | 1.38
35 | Cc1ccc(N(CC2=NCCN2)c2cccc(O)c2)cc1 [Phentolamine Mesylate] | 15.7
36 | CCCC1O[C@@H]2C[C@H]3[C@@H]4CCC5=CC(=O)C=C[C@]5(C)[C@H]4[C@@H](O)C[C@]3(C)[C@]2(C(=O)CO)O1 (stereo not given in full) [Budesonide] | -1.66
37 | CCOc1nc2cccc(C(=O)O)c2n1Cc1ccc(-c2ccccc2-c2nnn[nH]2)cc1 [Candesartan] | -3.51
38 | CC(=O)O[C@]1(C(C)=O)CC[C@H]2[C@@H]3C=C(C)C4=CC(=O)CC[C@]4(C)[C@H]3CC[C@@]21C [Megestrol Acetate] | 14.4
39 | Cc1cn([C@H]2C=C[C@@H](CO)O2)c(=O)[nH]c1=O [Stavudine] | 3.23
40 | CC[C@H]1OC(=O)[C@H](C)[C@@H](O[C@H]2C[C@@](C)(OC)[C@@H](O)[C@H](C)O2)[C@H](C)[C@@H](O[C@@H]2O[C@H](C)C[C@H](N(C)C)[C@H]2O)[C@](C)(O)C[C@@H](C)CN(C)[C@H](C)[C@@H](O)[C@]1(C)O [Azithromycin] | 13
